The whole screen tested about 48,000 compounds, of which about 13,000 (27%) showed an effect of 50% or more. The list shows a part of the results.
What follows are compounds tested on Wolbachia pipientis (assay: Anti-Wolbachia Cell-Based Screen). Conditions: 5 µM.
Assay type: functional
Parameters: scale not given: in the data most compounds retested in dose-response had high values

| SMILES | Percent Effect |
| --- | --- |
| Cc1nnc(N2CCNCC2)c(C(N)=O)c1C | -61.72% |
| CCCN1CCN(C(=O)c2cccc(C)n2)[C@H]2CS(=O)(=O)C[C@H]21 | -6.939% |
| C/C(=C\c1ccco1)CN(C)C(C)Cc1cc(C)ccn1 (centres undefined) | 32.02% |
| O=C(N1CCCO1)[C@@]12CCO[C@@H]1CCN(Cc1ccccn1)C2.O=C(O)C(F)(F)F.O=C(O)C(F)(F)F | 114.4% |
| Cc1ccc([C@]2(O)CC[C@H]3CN(Cc4ccncc4)C[C@H]32)nc1 | 139.7% |
| CCN1CCOCC2(CCCN(C(=O)c3conc3C)C2)C1.O=C(O)C(F)(F)F (centres undefined) | 89.52% |
| CC[C@H]1CN2CC[C@H]1C[C@@H]2CNC(=O)Nc1ccccc1 | -4.877% |
| CN(C)C(=O)CN1CCO[C@H]2CN(c3ccccn3)C[C@H]21 | -17.61% |
| Cc1noc(C)c1CN1CC[C@H]2O[C@@H](C(=O)N3CCCC3)CC[C@H]21.O=C(O)C(F)(F)F | 9.45% |
| Cc1cccc(CN2C[C@H](OCc3ccccn3)[C@H]3COC[C@H]32)n1.O=C(O)C(F)(F)F.O=C(O)C(F)(F)F | 114.7% |
| Cc1nc(CN2CCO[C@H]3CN(C(=O)c4ccncc4)C[C@H]32)cs1 | 6.304% |
| C[C@@H]1C[C@@H]2CCN(Cc3nccs3)C[C@H]2O1 | -21.98% |
| Cc1ccc(CN2CC[C@@H]3[C@@H]2CCN3C(=O)Cc2cccs2)o1.O=C(O)C(F)(F)F | 90.39% |
| COCCN1CCO[C@H]2CN(C(=O)c3ccncc3F)C[C@H]21.O=C(O)C(F)(F)F | -13.21% |
| Fc1cnc(N2CCN3C[C@H](Oc4cncnc4)C[C@H]3C2)nc1.O=C(O)C(F)(F)F.O=C(O)C(F)(F)F | 110.2% |
| O=C(O)C(F)(F)F.c1cnc(N2CCOCC3(CN(Cc4nccs4)CCO3)C2)nc1 (centres undefined) | 8.217% |
| CCN(CC)C(=O)C1CCC2(CCNCC2)CO1.Cl (centres undefined) | 2.217% |
| CC(C)(CNc1ccc(C#N)c(C(F)(F)F)c1)C(N)=O | -0.8311% |
| Cc1nc(C2(NCc3cc(C#N)ccc3F)CCCCC2)no1 | 11.5% |
| O=S(=O)(c1ccc(Cl)cc1)N1C[C@@H]2CCN[C@@H]2C1 | -24.32% |
| COCCN1CCC12CCN(C(=O)Cc1cccs1)C2.O=C(O)C(F)(F)F (centres undefined) | 10.38% |
| CN(C)C(=O)CN1C[C@@H]2OCCN(c3ncc(F)cn3)[C@@H]2C1 | 104.1% |
| OC[C@@H]1[C@@H](c2ccccc2)CN2CCN(c3ccccn3)C[C@H]12 | 121.4% |
| O=C(NC[C@H]1C[C@@H]2CCN1C[C@@H]2CN1CCCCC1)Nc1ccccc1 | -4.847% |
| O=C(CCc1ccsc1)N1CCC(C(=O)O)(c2ccccc2)CC1 | 7.958% |
| Cn1cc(CN2C[C@H]3CCC[C@@]3(COc3cccnc3)C2)cn1 | 95.98% |
| O=C1CCCN1CCN1CC=C(c2cnn(C3CCS(=O)(=O)C3)c2)CC1 (centres undefined) | -11.25% |

| SMILES | Percent Effect |
| --- | --- |
| Cl.NC1(c2nc(C(F)(F)F)cc(=O)[nH]2)CCCCC1 | -23.28% |
| CCC(CC)C(=O)N1CCOC2(CNC2)C1 | -30.77% |
| O=C(NCc1ccccn1)[C@]12COC[C@H]1CN(Cc1ccsc1)C2.O=C(O)C(F)(F)F.O=C(O)C(F)(F)F | 103% |
| Cn1cc(C(=O)N2CC[C@@H]3[C@@H]2CCN3Cc2ccncc2)cn1.O=C(O)C(F)(F)F.O=C(O)C(F)(F)F | 8.346% |
| CC[C@H]1CN2CC[C@H]1C[C@@H]2CNC(=O)Nc1cccc(C(F)(F)F)c1 | -2.454% |
| CN(C)C[C@]12COC[C@H]1CN(Cc1ccc3ccccc3n1)C2.O=C(O)C(F)(F)F.O=C(O)C(F)(F)F.O=C(O)C(F)(F)F | -5.05% |
| CCc1ccccc1OCCNCCc1c[nH]cn1 | -3.829% |
| CN(C)CCN1CCN(Cc2cccs2)Cc2cccnc21.O=C(O)C(F)(F)F.O=C(O)C(F)(F)F.O=C(O)C(F)(F)F | 92.36% |
| O=C(O)C(F)(F)F.O=C(O)C(F)(F)F.O=C(O)C(F)(F)F.c1ccc(CN2CCOC3(CCN(c4ncccn4)CC3)C2)nc1 | -2.349% |
| Cc1cccc(CN2C[C@@H]3CCCO[C@@H]3[C@H](NS(C)(=O)=O)C2)n1 | 6.966% |
| CN(C)Cc1cncc2c1CCN(C1CCOCC1)C2.Cl.Cl.Cl | 89.69% |
| CC(C)c1cc(C(=O)N2CCN(C)[C@@H]3CS(=O)(=O)C[C@@H]32)no1 | -18.46% |
| CN1CCC2(CC1)CNC(=O)c1ccccc1O2 | -4.791% |
| Cc1cccc(CN2C[C@@H](NC(=O)C3CCC3)[C@H]3COC[C@H]32)n1 | 5.905% |
| CC(=O)N1CCC2(CC1)c1ncc(-c3cccnc3)n1CCN2C | 84.46% |
| NCC1(c2cccc(F)c2)CCOCC1 | -10.48% |
| Cn1nc(-c2ccccc2)cc1[C@H]1CN2CC[C@H]1C[C@@H]2CNS(C)(=O)=O | 1.19% |
| Cc1cnn(CC(C)NCCc2cccs2)c1 (centres undefined) | 11.98% |
| Cc1cc(C)c(CNc2nc3ccccc3cc2CO)c(=O)[nH]1 | 34.93% |
| COc1ccc(CN2C[C@H]3CCC[C@@H](CN(C)C)[C@H]3C2)cn1.O=C(O)C(F)(F)F.O=C(O)C(F)(F)F | 10.6% |
| Cl.Cl.Fc1ccc2c(c1)C1(CCNCC1)CC2NC1CC1 (centres undefined) | 108.3% |
| Cc1nn(C)c2nc(N3CCCCC3c3cccnc3)sc12 (centres undefined) | 116.8% |
| O=C1Nc2ccccc2C12CCCN(Cc1ccncc1)C2 (centres undefined) | -10.97% |
| CN1CCN([C@@H]2CN(C(=O)c3ccnnc3)[C@@H]3CCCO[C@H]23)CC1 | -8.561% |
| O=C(O)C(F)(F)F.c1cnc(N2CCOC3(COCCN(Cc4cc[nH]n4)C3)C2)nc1 (centres undefined) | -4.382% |
| Cc1ccc(-c2noc(CC[C@@H]3CCCN4CCCC[C@H]34)n2)nn1 | -24.46% |
| CC(=O)c1cn(CC(=O)N2CCC3(CC2)OCCO3)c2ccccc12 | -19.35% |
